Screening results: PubChem BioAssay, several laboratories
sPLA2-III inh: Blocks human group III sPLA2 activity; inhibition, % at 12.2 µM; Q9NZ20; QFRET BODIPY PC-A2 liposome hydrolysis, fluorescence; 0.56% of 370,000 active;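 active means inhibition above mean plus 3 SD of compounds lying within the high and low control bounds, cut at about 19% in these data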;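 further: 0% = median of test compound wells and 100% = no enzyme DMSO wells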
Target sequence (Q9NZ20 whole entry, looked up): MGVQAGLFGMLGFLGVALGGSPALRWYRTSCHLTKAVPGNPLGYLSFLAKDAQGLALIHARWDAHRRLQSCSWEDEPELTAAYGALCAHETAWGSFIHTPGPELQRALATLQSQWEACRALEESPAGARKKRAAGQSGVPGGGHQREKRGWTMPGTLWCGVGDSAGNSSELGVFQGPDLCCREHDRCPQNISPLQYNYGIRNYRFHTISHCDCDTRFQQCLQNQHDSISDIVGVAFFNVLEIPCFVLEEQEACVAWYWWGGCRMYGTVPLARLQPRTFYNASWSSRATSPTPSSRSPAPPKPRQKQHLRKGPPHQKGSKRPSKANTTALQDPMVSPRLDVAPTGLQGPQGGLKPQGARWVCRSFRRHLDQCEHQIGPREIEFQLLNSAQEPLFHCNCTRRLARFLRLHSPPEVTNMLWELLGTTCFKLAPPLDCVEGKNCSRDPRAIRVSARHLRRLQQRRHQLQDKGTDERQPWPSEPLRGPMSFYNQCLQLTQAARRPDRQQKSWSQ
NR3A LBD binder: NR3A (human) ligand-binding domain modulation | NR3A LBD differential scanning fluorimetry, Tm shift; 0% = protein alone, 100% = glycine-bound protein | 2.5% of 340,000 active | Tm shift relative to glycine control, % at 25 µM;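 active means melting temperature shift of at least 10% of the positive control shift, at one fixed dose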
ADAM10 inh: inhibitors of human ADAM10. O14672. recombinant ADAM10, EDANS/DABCYL FRET peptide cleavage, 3 h. inhibition, % at 7 µM. 0.62% of 370,000 active. AID 720582;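 active means inhibition above a per-campaign cutoff equal to the mean of compounds falling between control-based bounds plus 3 SD, cut at about 20% in these data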;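 further: 0% = DMSO wells while the 100% control is not disclosed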
FAS TE block: inhibitors of human fatty acid synthase thioesterase domain. recombinant FAS-TE, OMFH fluorogenic substrate, fluorescence endpoint. 0.67% of 360,000 active. inhibition, % at 15 µM. P49327. AID 602261;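 active means compounds whose normalised, plate-corrected inhibition of enzyme fluorescence in the single-dose primary screen is 50% or more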;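 further: 0% = DMSO with enzyme and 100% = substrate without enzyme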
ADAM17 inh: inhibits human ADAM17 | P78536 | recombinant ADAM17, EDANS/DABCYL FRET peptide cleavage | inhibition, % at 6.95 µM | 0.83% of 370,000 active | AID 720648;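 active means inhibition above the mean of compounds lying between control limits plus 3 SD, set per campaign, cut at about 8.5% in these data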;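 further: 0% = DMSO-only wells as the low control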
ADAM10 counter: ADAM10 inhibition, counter-screen for ADAM17 exosite hits | shares compounds with ADAM17 inh | recombinant ADAM10, EDANS/DABCYL FRET peptide cleavage, 3 h | inhibition, % at 6.95 µM | 47% of 2,900 active;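 active means mean inhibition over the triplicate runs exceeds the activity threshold set in the earlier primary screen, cut at about 20% in these data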;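 further: 0% = DMSO wells and 100% = marimastat wells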
ADAM17 confirm: human ADAM17 inhibition, confirmation; shares compounds with ADAM17 inh; recombinant ADAM17, EDANS/DABCYL QFRET peptide cleavage; inhibition, % at 6.95 µM; 65% of 2,900 active; AID 743257;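 active means mean inhibition across replicates above the hit cutoff set in the primary screen, cut at about 8.5% in these data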;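 further: 0% = DMSO wells and 100% = marimastat wells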
* marks the source's active call; other numbers are inactive results; . = not tested or not shown. Only some compounds are listed: those with a hit (about 4.3% of all), similar ones and a draw of the others.

SMILES	sPLA2-III inh	NR3A LBD binder	ADAM10 inh	FAS TE block	ADAM17 inh	ADAM10 counter	ADAM17 confirm
C[C@@H]1C[C@@H]2O[C@H]2CCCCC(=O)Cc2cc(O)cc(O)c2C(=O)O1	10	.	-11	.	-4	.	.
O=C(N[C@@H](Cc1ccccc1)C(=O)N1CCC2CCN(S(=O)(=O)c3ccccc3)CC21)[C@@H]1CCCN1 (some centres not stated)	12	.	-7	.	-6	.	.
Cc1ccc(C(=O)Nc2cc([N+](=O)[O-])ccc2C)cc1	-1	-1	2	47	-1	.	.
Cc1nc2ccc(S(=O)(=O)NCC(=O)NCc3ccc4c(c3)OCO4)cc2s1	9	0	4	-5	11*	18	15*
COC(=O)C1=C(C)N(Cc2cccc(C(F)(F)F)c2)C(=NCc2ccc(C(F)(F)F)cc2)NC1c1ccc(F)cc1 (configuration not stated)	5	.	4	.	9.5*	22*	12*
COc1ccc(N=Cc2c(C)[nH][nH]c2=O)cc1	10	-1	7	-4	8.8*	13	7
COc1ccc(C2c3c(ncn(Cc4ccco4)c3=N)Oc3ccc4ccccc4c32)cc1 (configuration not stated)	2	-1	15	24	-4	.	.
Cc1cc(C)cc(-n2c(SCC(=O)NCc3ccco3)nc3ccccc3c2=O)c1	18	-1	-1	2	10*	9	8.7*
COC(=O)[C@]12C[C@H](CC(=O)NCCC(C)C)C(=O)N(Cc3cccc4ccccc34)C1=C[C@H](COCc1ccccc1)O[C@@H]2C	-19	.	9	.	2	.	.
Cc1ccc(C)c(OCCC(=O)OCC(=O)Nc2cccc(S(=O)(=O)N3CCCC3)c2)c1	-52	-1	19	17	8.8*	25*	13*
CCCNC(=O)C1(C)CCN1C(=O)c1ccccc1CCc1ccccc1 (configuration not stated)	-7	.	7	-3	8.8*	-3	0
COc1ccc(C2c3ccc4ccccc4c3Oc3ncn(CCO)c(=N)c32)cc1 (configuration not stated)	.	-4	.	3	.	.	.
Cc1cc(N2CCN(C(=O)OC(C)(C)C)C[C@@H]2C)ccc1Br	3	.	-3	.	-1	.	.
C[C@@H]1CN([C@H](C)CO)C(=O)c2cc(NC(=O)Cc3ccccc3)ccc2O[C@H]1CN(C)Cc1ccc(Oc2ccccc2)cc1	-31	1	19	18	9.2*	28*	19*
CC(C)[C@H]1COCCS(=O)(=O)N1Cc1ccccc1-c1cccc2c1oc1ccccc12	-3	2	19	39	11*	9	7
CN(C)S(=O)(=O)c1cccc(NC(=O)CN2C(=O)NC(Cc3c[nH]c4ccccc34)C2=O)c1 (configuration not stated)	-68	0	-10	-3	-3	.	.
CCOc1ccc(-n2c(SCc3cccc4ccccc34)nnc2-c2ccc(C)cc2)cc1	6	.	-1	.	-1	.	.
CCC(C(=O)OCC(=O)Nc1cc(C)ccc1OC)c1ccccc1 (configuration not stated)	-5	2	10	26	3	.	.
CCC(C(=O)OCC(=O)Nc1cccc(C(C)=O)c1)c1ccccc1 (configuration not stated)	-10	3	-6	6	-4	.	.
O=C(C(=O)N1CCC(CNS(=O)(=O)c2ccc(F)cc2)CC1)c1cccs1	12	.	-10	.	-4	.	.
Cc1ccc(NS(=O)(=O)c2cc([N+](=O)[O-])ccc2NNC(=S)Nc2cc(C)ccc2C)c(C)c1	-34	20*	20*	20	10*	34*	22*
O=C(NC(CC1=CCCCC1)c1ccccc1)C(F)(F)F (configuration not stated)	-2	.	3	.	3	.	.
Cc1ccc2nc3n(c(=O)c2c1)-c1ccc(Cl)cc1C(=O)NC3Cc1ccccc1 (configuration not stated)	-10	.	2	.	11*	-9	-1
CSc1ccc(C(O)c2ncc(-c3cccc(OCc4ccccc4)c3)[nH]2)cc1 (configuration not stated)	-23	.	19	13	9.3*	23*	11*
N/C(=N\N=C\c1cccc([N+](=O)[O-])c1)c1nonc1N	4	0	5	0	3	.	.
SMILES	sPLA2-III inh	NR3A LBD binder	ADAM10 inh	FAS TE block	ADAM17 inh	ADAM10 counter	ADAM17 confirm
CCC[C@H]1[C@@H](NC(=S)Nc2ccccc2Cl)CC[C@@]23CCCN2C(=O)CCC[C@@H]13	0	.	3	.	-1	.	.
Cc1ccc(N(CC(=O)NCc2cccnc2)S(C)(=O)=O)cc1C	12	4	13	0	10*	0	1
Cc1ccccc1OCC(=O)Nc1ccc(C)c(S(=O)(=O)N2CCCCCC2)c1	-17	-3	12	27	8.7*	26*	13*
Cc1nnsc1NC(=O)OCc1ccc(Cl)cc1Cl	-5	-2	12	5	10*	6	1
Cc1ccc(CN2CCCCC(NC(=O)Nc3ccccc3F)C2=O)cc1 (configuration not stated)	0	.	-2	.	-1	.	.
S=C(NCc1ccc(Cl)cc1)Nc1ccc(Cl)cc1Cl	1	1	13	-3	2	.	.
Cc1ccc(N(C)S(=O)(=O)c2cccc(C(=O)N3CCN(Cc4ccccc4)CC3)c2)cc1	-20	2	16	11	9.3*	12	6
CC1(C)CC(=O)c2c(nc(SCC(=O)Nc3nsc(-c4ccccc4)n3)c(C#N)c2-c2ccccc2)C1	5	-1	6	44	-5	.	.
Cc1ccccc1OCc1nnc(SCC(=O)Nc2ccc3c(c2)OCO3)n1C	-3	1	3	-1	2	.	.
Cc1ccccc1OCCC(=O)OCC(=O)Nc1cc(S(=O)(=O)N2CCOCC2)ccc1Cl	-10	1	18	15	11*	7	7
N#CCc1ccc(NS(=O)(=O)c2ccc(C3CCCCC3)cc2)cc1	-41	-4	15	30	10.0*	24*	10*
O=C(COc1ccccc1Br)N1CCN(C(=O)c2cccs2)CC1	-2	0	7	-6	8.8*	13	9.3*
COc1ccc(OCCC(=O)OCC(=O)Nc2cccc(S(=O)(=O)N3CCCCC3)c2)cc1	-11	2	-2	8	2	.	.
COC(=O)c1ccc(-n2c(C)cc(C(=O)CSc3ccc(NC(C)=O)cc3)c2C)cc1	-34	-18	18	9	9.0*	22*	16*
